CHO-K1 Ca antag – M1 antagonist counterscreen hit in parental CHO-K1 cells. AID 602250. inhibition, % at 3 µM. ATP-induced calcium, Fluo-8 fluorescence. hit rate 0.6% among 360,000;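 active means inhibition above a per-plate cutoff, the plate's mean sample inhibition plus 3 SD, cut at about 24% in these data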;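 further: 0% = DMSO plus EC80 ATP and 100% = DMSO alone without ATP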
CHRM1 agonist – human M1 muscarinic receptor agonism | P11229 | CHO-K1 hM1, Fluo-8 calcium fluorescence, agonist mode; 0% DMSO, 100% acetylcholine EC100 | activation, % at 3 µM | hit rate 0.33% among 360,000;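 active means activation above the run's mean compound activation plus 3 SD, cut at about 16% in these data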;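 further: peak over basal fluorescence ratio within a 140 s kinetic read after compound addition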
Target sequence (P11229 whole entry, looked up): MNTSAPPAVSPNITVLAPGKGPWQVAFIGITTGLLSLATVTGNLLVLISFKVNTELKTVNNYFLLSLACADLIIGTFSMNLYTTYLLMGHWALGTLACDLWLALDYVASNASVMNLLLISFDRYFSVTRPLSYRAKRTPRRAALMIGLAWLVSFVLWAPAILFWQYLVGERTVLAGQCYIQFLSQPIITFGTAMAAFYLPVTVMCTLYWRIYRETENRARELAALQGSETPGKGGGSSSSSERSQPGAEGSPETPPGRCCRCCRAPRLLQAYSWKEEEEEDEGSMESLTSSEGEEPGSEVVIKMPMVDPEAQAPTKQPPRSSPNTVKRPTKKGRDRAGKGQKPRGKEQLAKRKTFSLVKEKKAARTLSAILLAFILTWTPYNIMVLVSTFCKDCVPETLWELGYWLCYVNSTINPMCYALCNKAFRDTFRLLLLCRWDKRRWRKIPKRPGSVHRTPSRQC
CHRM1 PAM – potentiates human M1 receptor response to acetylcholine; P11229; AID 588819; CHO-K1 hM1, Fluo-8 calcium fluorescence, ACh EC20; 0% = ACh EC20, 100% = maximal ACh; hit rate 0.088% among 360,000; activation, % at 3 µM; in the data active means activation above about 19%, passing the limit was not always enough
CHO-K1 Ca ag – M1 agonist counterscreen hit in parental CHO-K1 cells | Fluo-8 calcium fluorescence; scaled to maximal ATP response, vehicle zero | activation, % at 3 µM | hit rate 0.48% among 360,000 | AID 602248; in the data active means activation above about 15%;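 further: untransfected CHO-K1 host cells lacking M1 receptor as counterscreen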
M1 PAM parental – M1 PAM counterscreen hit in parental CHO-K1 cells; activation, % at 3 µM; ATP EC20, Fluo-8 calcium fluorescence; 0% at ATP EC20, 100% at ATP max; AID 602247; hit rate 0.02% among 360,000;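 active means activation above the run cutoff, the mean activation of all test compounds plus 3 SD, cut at about 40% in these data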;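 further: peak over basal fluorescence ratio in a 140 s read after ATP addition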
M1 antag – antagonists of human M1 muscarinic receptor. P11229. CHO-K1 hM1, Fluo-8 calcium fluorescence, ACh EC80 antagonist. inhibition, % at 3 µM. hit rate 1.3% among 360,000. AID 588852;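 active means percent inhibition above its own plate's cutoff, namely the mean of that plate's compound wells plus 3 SD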;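 further: peak over basal fluorescence ratio during 140 s after agonist addition; 0% = ACh EC80 plus DMSO and 100% = DMSO alone without agonist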
Numbers without * were called inactive. Only some compounds are listed: those with a hit (about 2.4% of all), similar ones and a draw of the others.

SMILES	CHO-K1 Ca antag	CHRM1 agonist	CHRM1 PAM	CHO-K1 Ca ag	M1 PAM parental	M1 antag
O=c1c(Cl)c(Cl)cnn1Cc1nnc(-c2ccc(Cl)cc2)o1	-10	-9	0	-1	-7	5
CCOC(=O)Cn1c(COc2ccccc2OC)[n+](C)c2ccccc21	1	-9	-3	0	-7	6
O=C(c1cccs1)N1CCN(C23CC4CC(CC(C4)C2)C3)CC1	-3	-6	-23	2	10	72*
COc1ccc(OCC(=O)Nc2ccc(N3CCOCC3)c(Cl)c2)cc1	-3	1	1	4	20	-6
O=C(NCC(c1ccco1)N1CCCC1)c1ccccc1F (stereo not given)	-5	-7	4	0	17	-9
CC(c1ccccc1)n1c(N2CCN(C)CC2)nc2c1c(=O)[nH]c(=O)n2C (stereo not given)	10	-6	5	2	-6	-11
CN1CCc2c(sc3nc(NCCO)n(-c4cccc(Cl)c4)c(=O)c23)C1	-3	-7	0	0	0	-7
O=C(Nc1nnc(SCc2c(Cl)cccc2Cl)s1)C1CC(=O)N(c2ccc3c(c2)OCCO3)C1 (stereo not given)	-18	-5	2	1	17	33*
O=C(O)CC(Cc1ccc(Cl)cc1)C(=O)NCC12CC3CC(CC(C3)C1)C2 (stereo not given)	-5	-6	-11	0	0	31*
Cc1nc2ccc(NS(=O)(=O)c3c(F)cc(F)cc3Br)cc2s1	1	-1	-15	10	-21	37*
CN(C)CCO[C@@H](c1ccc(Cl)cc1)c1ccccn1	4	-9	-27	0	-21	44*
O=C(O)CSc1cn(Cc2ccccc2)c2ccccc12	-9	-3	9	1	13	-12
CC(C)(C)CC(C)(C)NCC(O)COc1ccc2c(c1)CCC2 (stereo not given)	2	-3	-24	3	13	49*
COc1ccc(C)cc1NC(=O)NNC(=O)C(C)Oc1ccc(F)cc1Cl (stereo not given)	-1	-1	13	1	3	-16
OC(C#CCN1CCCC1)(c1ccccc1)c1cccnc1 (stereo not given)	13	-9	-28	4	-15	99*
Cc1ccc(Cl)cc1NC(=O)c1cc(S(=O)(=O)N2CCOCC2)cn1C	10	-1	7	0	-7	-2
Cn1c2c(c3ccccc31)CCN(CCCCN1CCN(c3ccccc3)CC1)C2=O	3	-6	-4	0	-11	-5
O=C(NCCc1cccc(Cl)c1)c1ccc(Cl)c([N+](=O)[O-])c1	2	-7	-12	5	5	-2
CN(Cc1cn(C)nc1-c1ccc(Oc2ccccc2)cc1)Cc1cnc2ccccn12	20	-2	-13	9	3	24*
COc1ccc(/C=C/C(=O)c2cc(F)ccc2OC(=O)c2ccccc2)cc1OC	24*	-2	-1	0	-7	-24
C[N+](C)(C)CCCCCC(=O)/C=N/O	-16	29*	-2	1	22	-7
COc1cccc(N2CCN(C(=S)Nc3ccccc3OC)CC2)c1	-8	-4	10	0	10	-6
O=C1NC(=S)NC1(c1ccccc1)c1ccccc1	-3	-9	-29	0	-8	47*
NC(=O)C1CCN(c2ncc(C(F)(F)F)cc2Cl)CC1	-9	-10	-11	0	22	39*
CCOC(=O)Nc1ccc2c(c1)N(C(=O)CN1CCN(C)CC1)c1ccccc1S2	-6	-7	-21	2	17	75*
SMILES	CHO-K1 Ca antag	CHRM1 agonist	CHRM1 PAM	CHO-K1 Ca ag	M1 PAM parental	M1 antag
CCCc1nnc(NC(=O)Cn2c(=O)oc3cc(Br)ccc32)s1	-11	37*	-1	17*	22	0
O=C(Nc1cccc(N2C(=O)C3CCCCC3C2=O)c1)c1ccccc1 (stereo not given)	-2	-1	-2	4	2	4
FC(F)(F)c1cccnc1Oc1ccc(C2=NCCS2)cc1	-9	24*	1	2	22	-6
NC(=O)C1CCN(C(=O)CSc2nc3ccccc3s2)CC1	24*	0	-4	0	-7	8
O=C(Nc1ccccc1C(=O)NCCc1ccccc1)c1cnccn1	-15	-6	2	1	8	-11
CC(=O)c1ccc(N2CCN(S(=O)(=O)c3ccc4c(c3)CC(C)N4C(C)=O)CC2)cc1 (stereo not given)	24	2	-13	14	3	36*
CN(Cc1ccccc1)c1nc2c(c(=O)n(C)c(=O)n2C)n1CCCc1ccccc1	11	-3	-17	3	10	34*
CC(=O)Nc1ccc(S(=O)(=O)NC2CC(=O)N(c3ccc(C)cc3)C2)cc1 (stereo not given)	0	-5	0	1	3	2
COc1ccc(C(=O)NCC(=O)N2CCN(c3ccccc3)CC2)cc1	-17	0	12	1	11	-15
O=C(NNC(=O)c1cc2ccccc2oc1=O)c1ccccc1[N+](=O)[O-]	-9	-3	-2	1	8	-13
COc1cc(NC(=O)c2ccco2)c(OC)cc1NC(=O)Nc1ccccc1Cl	-18	-5	-21	1	3	30*
CCNC(=O)C/C(C)=N/NC(=O)C12CC3CC(CC(C3)C1)C2	24*	-1	7	0	-7	-2
CCOC(=O)N1CCC(N2CCCC(CO)(Cc3cccc(Cl)c3)C2)CC1 (stereo not given)	-11	0	-15	2	8	39*
CCN(CC)S(=O)(=O)c1cccc(NC(=O)COC(=O)c2[nH]c(C)c(C(C)=O)c2C)c1	8	4	-16	8	7	31*
CC(C)(C)C1CCC(CN2C(Nc3ccccc3)=NC[C@@H]2Cc2ccccc2)CC1 (stereo not given in full)	5	-2	-28	17*	20	65*
CCN(CC)S(=O)(=O)c1cccc(C(=O)N/N=C/c2ccc(O)c(O)c2O)c1	0	-6	26*	0	-7	6
CCn1c(SCC(=O)c2ccccc2)nnc1-c1cccs1	26*	-4	3	0	-9	-3
CCN(CC)CCOC(=O)c1ccc(NC(=O)CCCN2C(=O)/C(=C/c3cccs3)SC2=S)cc1	-3	-5	-18	1	-10	36*
CCCCNC(=O)CSc1nc2cc3c(cc2c(=O)n1CCC(=O)NCCc1ccc(OC)c(OC)c1)OCO3	-17	-7	4	0	22	-3
CN(C)CCCn1c(SCC(=O)N2CC(=O)Nc3ccccc32)nc2ccccc2c1=O	-14	-8	0	0	13	-1
CC1c2cc3c(cc2CCN1CC(=O)Nc1ccccc1)OCCCO3 (stereo not given)	3	-7	-32	10	5	33*
O=C1C2C(C(=O)N1c1ccccc1)N1CCCN1C2c1ccccc1 (stereo not given)	12	-7	1	0	-13	1
